Calls of active or inactive are those of the source.

Test [1] deals with Human papillomavirus type 1a protein E7 (residues 44-93). The test can be described thus: small molecules binding HPV E7 44-93 – biochemical, small-molecule microarray, residues 44-93, 635 nm fluorescence, primary screen (AID 1108).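 Further: E7 fragment applied at 1 µg/mL in TBST for 1 h at 4 C; score combines spot fluorescence with its signal to noise ratio.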 The note with it: fluorescence 635 nm, higher = more signal.
The nature of test [2]: hepatitis C replication reporter changes, two-sided – Huh7 cells, luciferase reporter, HCV replication inhibitor project, primary screen (AID 1109).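 Further: huh7 hepatoma cells harbouring a luciferase neomycin HCV replicon reporter; luciferase luminescence as measure of HCV replicon replication; test concentration not given here.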 The note with it: Huh7 HCV replicon luciferase reporter, 48 h; higher = more signal. For orientation: Reporter assays use an easily measured gene product as a stand-in for the process of interest.
In test [3] the target is Left-right determination factor 2 (Homo sapiens) (UniProt O00292). The test can be described thus: small molecules binding LEFTY2 protein – biochemical, small-molecule microarray, 635 nm fluorescence scan, primary screen (AID 1110). The note with it: higher = more signal.
Chain of Left-right determination factor 2 (Homo sapiens) (O00292 whole entry, looked up): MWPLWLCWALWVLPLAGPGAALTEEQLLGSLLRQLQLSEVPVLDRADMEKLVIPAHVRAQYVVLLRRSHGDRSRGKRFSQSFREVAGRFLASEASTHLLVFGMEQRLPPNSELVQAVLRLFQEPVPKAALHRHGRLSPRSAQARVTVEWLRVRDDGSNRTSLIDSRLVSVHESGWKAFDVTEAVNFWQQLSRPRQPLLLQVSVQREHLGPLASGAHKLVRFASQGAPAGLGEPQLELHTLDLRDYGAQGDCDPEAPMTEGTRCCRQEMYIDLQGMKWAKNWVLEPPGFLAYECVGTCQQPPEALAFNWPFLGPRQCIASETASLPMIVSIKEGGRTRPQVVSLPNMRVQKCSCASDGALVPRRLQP
Test [4] has as its target Calmodulin-1 (Homo sapiens) (UniProt P0DP23). The test can be described thus: small molecules binding calmodulin-1 with EGTA – biochemical, small-molecule microarray, Cy5-labelled CALM1, profiling panel (AID 1111).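 Further: labelled calmodulin applied in Tris saline Tween buffer holding calcium plus EGTA and DTT.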 The note with it: Cy5-CALM1 binding fluorescence, higher = more signal.
For test [5] the target is unchanged. The test can be described thus: small molecules binding Ca-loaded calmodulin-1 – biochemical, small-molecule microarray, Cy5-labelled CALM1, plus calcium, artefact control for SMM control-protein annotation, profiling panel (AID 1112).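 Further: score merges spot fluorescence with signal to noise from triplicate slides.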 The note with it: Cy5-CALM1 binding fluorescence, higher = more signal.
Test [6] can be described thus: probe aWnt5a binding to arrayed compounds – biochemical, biotinylated probe, 635/667 nm fluorescence, primary screen (AID 1113).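 Further: score merges 667 nm fluorescence intensity with signal-to-noise per printed feature.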 The note with it: small-molecule microarray, higher = more signal.
The nature of test [7]: probe aShh binding to arrayed compounds – biochemical, biotinylated probe, 635/667 nm fluorescence, primary screen (AID 1114).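 Further: probe is biotin-labelled aShh protein from a stem cell growth factor screen; measures binding of labelled protein to compounds printed on the slide; score merges feature fluorescence at 667 nm with signal-to-noise.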 The note with it: small-molecule microarray, higher = more signal.
Test [8] is described as follows: probe aNog binding to arrayed compounds – biochemical, biotinylated probe, 635/667 nm fluorescence, primary screen (AID 1115).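 Further: probe is biotinylated aNog protein used at 0.15 µg/mL for 1 h at 4 C; z-score combines 667 nm fluorescence of each spot with its signal to noise.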 The note with it: small-molecule microarray, higher = more signal.
In test [9] the target is Torsin-1A-interacting protein 1 (Homo sapiens) (UniProt Q5JTV8). The test can be described thus: compound microarray binding of lysate hLAP1 – cell lysate, small-molecule microarray, COS7 lysate, 635/667 nm fluorescence, primary screen (AID 1116). The note with it: 635 nm fluorescence, higher = more signal.
Chain of Torsin-1A-interacting protein 1 (Homo sapiens) (Q5JTV8 whole entry, looked up): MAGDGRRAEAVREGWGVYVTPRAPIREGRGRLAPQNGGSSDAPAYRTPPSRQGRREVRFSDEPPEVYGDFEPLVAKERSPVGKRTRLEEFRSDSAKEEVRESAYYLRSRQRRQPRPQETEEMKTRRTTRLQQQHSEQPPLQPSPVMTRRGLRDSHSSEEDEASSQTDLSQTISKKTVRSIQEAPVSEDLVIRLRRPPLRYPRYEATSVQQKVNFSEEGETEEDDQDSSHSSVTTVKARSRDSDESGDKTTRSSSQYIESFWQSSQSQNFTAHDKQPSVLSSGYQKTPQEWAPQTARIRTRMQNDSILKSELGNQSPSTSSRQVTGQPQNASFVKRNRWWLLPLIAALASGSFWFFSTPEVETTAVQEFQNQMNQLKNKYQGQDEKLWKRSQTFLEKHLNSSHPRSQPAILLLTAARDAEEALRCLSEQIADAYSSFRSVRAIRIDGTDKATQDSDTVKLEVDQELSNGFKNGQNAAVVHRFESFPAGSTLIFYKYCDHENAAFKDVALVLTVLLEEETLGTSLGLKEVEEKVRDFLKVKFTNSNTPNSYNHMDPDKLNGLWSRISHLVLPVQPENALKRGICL
For test [10], the target named is Alpha-bungarotoxin (Bungarus multicinctus) (UniProt P60615). The test can be described thus: compounds binding labelled alpha-BTX control protein – biochemical, small-molecule microarray, Alexa647 label, 635/667 nm fluorescence, artefact control for SMM control protein annotation, profiling panel (AID 1117). The note with it: alpha-BTX-A647 binding fluorescence, higher = more signal.
Chain of Alpha-bungarotoxin (Bungarus multicinctus) (P60615 whole entry, looked up): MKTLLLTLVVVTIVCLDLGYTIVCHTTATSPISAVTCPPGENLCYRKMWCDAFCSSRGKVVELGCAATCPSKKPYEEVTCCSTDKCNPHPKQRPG

The target in the next test is Albumin (Bos taurus) (UniProt P02769). The test can be described thus: compounds binding labelled BSA control protein – biochemical, small-molecule microarray, Alexa647 label, 635/667 nm fluorescence, artefact control for SMM control protein annotation, profiling panel (AID 1118).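 Further: score merges 667 nm emission intensity and signal-to-noise per printed compound spot.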 The note with it: BSA-A647 binding, fluorescence 635 nm, higher = more signal.
Chain of Albumin (Bos taurus) (P02769 whole entry, looked up): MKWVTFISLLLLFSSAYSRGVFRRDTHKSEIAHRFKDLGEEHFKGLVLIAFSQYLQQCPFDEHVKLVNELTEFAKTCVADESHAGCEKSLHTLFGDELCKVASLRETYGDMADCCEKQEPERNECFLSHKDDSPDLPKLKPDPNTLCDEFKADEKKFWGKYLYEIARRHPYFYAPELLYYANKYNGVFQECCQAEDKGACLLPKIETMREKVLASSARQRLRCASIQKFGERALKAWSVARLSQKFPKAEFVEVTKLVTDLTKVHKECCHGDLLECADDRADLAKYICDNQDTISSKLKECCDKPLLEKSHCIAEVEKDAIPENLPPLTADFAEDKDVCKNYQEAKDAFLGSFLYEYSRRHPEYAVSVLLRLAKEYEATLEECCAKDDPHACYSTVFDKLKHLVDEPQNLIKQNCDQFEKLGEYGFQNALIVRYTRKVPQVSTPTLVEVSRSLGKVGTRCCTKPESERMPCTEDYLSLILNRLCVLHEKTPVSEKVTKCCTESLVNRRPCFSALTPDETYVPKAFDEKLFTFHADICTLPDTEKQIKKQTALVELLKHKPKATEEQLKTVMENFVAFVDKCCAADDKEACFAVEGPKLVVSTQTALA
The nature of test [11]: probe aXIP binding to arrayed compounds – biochemical, NeuroSMM set, 635/667 nm fluorescence, primary screen (AID 1119).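 Further: probe is the protein aXip251-270 applied at 1 µg/mL to compound-printed slides; binding of probe to printed compounds measured as 667 nm fluorescence plus signal to noise.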 The note with it: small-molecule microarray, higher = more signal, called active from +8 up or from −8 down.
A short description of test [12]: probe aNOTCH3 binding on compound microarray – biochemical, small-molecule microarray, 635/667 nm fluorescence, primary screen (AID 1120).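 Further: probe is a biotin-tagged antibody raised against NOTCH3 rather than NOTCH3 protein; score merges spot fluorescence near 667 nm with spot signal to noise.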 The note with it: higher = more signal.
Test [13] can be described thus: probe aNOTCH2 binding on compound microarray – biochemical, small-molecule microarray, 635/667 nm fluorescence, primary screen (AID 1121).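 Further: score merges feature fluorescence read at 667 nm with its signal to noise.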 The note with it: higher = more signal.
Test [14] has as its target Carbonic anhydrase 2 (Homo sapiens) (UniProt P00918). The test can be described thus: compounds binding carbonic anhydrase 2 – biochemical, small-molecule microarray, Alexa647-labelled CAII, profiling panel (AID 1122). The note with it: CAII-A647 binding fluorescence, higher = more signal.
A short description of test [15]: COS7 lysate on small-molecule microarray, probe aHis, 635 nm (AID 1123).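 Further: z-score combines 667nm fluorescence intensity with signal-to-noise per printed compound spot.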 The note with it: COS7 cell lysate, fluorescence, higher = more signal.
Test [16] is described as follows: probe aLAP1 signal on lysate-treated microarray – cell lysate, small-molecule microarray, COS7 lysate, primary screen (AID 1124).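 Further: lysate comes from COS7 cells expressing LAP1 and is applied at 0.3 µg/mL; score merges spot fluorescence near 667 nm with signal-to-noise over triplicate slides.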 The note with it: probe aLAP1, fluorescence, higher = more signal.
A further test concerns Sam68 (KHDRBS1). The test can be described thus: compounds binding KHDRBS1 protein – biochemical, small-molecule microarray, 635 nm fluorescence, primary screen (AID 1125).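 Further: score merges 667 nm channel intensity with signal to noise over triplicate slides.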 The note with it: higher = more signal.
The test system of test [17] is Chordin-like protein 2 (CHRDL2). The test can be described thus: compounds binding chordin-like 2 – biochemical, small-molecule microarray, 635 nm fluorescence, primary screen (AID 1126).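 Further: printed compound slides probed with Chrdl2 protein at 4 µg/mL for 1 h at 4 C; score merges 667 nm emission intensity with signal to noise over three replicate slides.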 The note with it: fluorescence 635 nm, higher = more signal.
For test [18], the target named is Concanavalin-A (Canavalia ensiformis) (UniProt P02866). The test can be described thus: compounds binding concanavalin A lectin – biochemical, small-molecule microarray, Alexa647 label, 635 nm, artefact control for SMM control protein annotation, primary screen (AID 1127).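 Further: z combines 667 nm emission intensity with signal-to-noise across three replicate slides.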 The note with it: ConA-A647 binding fluorescence, higher = more signal.
Chain of Concanavalin-A (Canavalia ensiformis) (P02866 whole entry, looked up): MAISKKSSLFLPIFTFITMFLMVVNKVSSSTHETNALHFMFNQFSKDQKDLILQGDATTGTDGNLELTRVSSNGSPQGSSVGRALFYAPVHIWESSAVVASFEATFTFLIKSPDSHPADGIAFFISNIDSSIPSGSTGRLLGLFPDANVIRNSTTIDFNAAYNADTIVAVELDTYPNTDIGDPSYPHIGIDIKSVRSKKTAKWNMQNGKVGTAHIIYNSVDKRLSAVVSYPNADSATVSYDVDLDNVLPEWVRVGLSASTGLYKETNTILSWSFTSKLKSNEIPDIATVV

With `C=C(C)[C@@H]1CC=C(C(O)C2C=CC3C(=O)NC(=O)C3N2Nc2ccccn2)CC1` (stereo not given in full), the composite z-score in [1] is 0.355; in [3], 1.57; in test [4], 0.206; in [5], -0.815; in [6] it was 0.116; in test [7], 0.358. Further, the composite z-score is 0.145 in [8]; 1.06 in test [9]; 2.09 in [10]; -0.27 with Albumin (Bos taurus); 0.441 in test [12]; 0.0179 in [13]. In addition, the composite z-score came out at 0.809 in test [14]; 1.37 in test [15]; 0.759 in test [16]; 1.31 in the test on Sam68 (KHDRBS1); 1.61 in test [17]; 1.14 in test [18]. Further, in [2], the z-score is -0.308. Further, the composite Z-score in test [11] is 0.804 (inactive).

For the molecule `CCOC(=O)C[C@H]1[C@H](OC(=O)Cc2ccc3c(c2)OCO3)[C@@H](NC(=O)c2ccc3ccccc3c2)c2cc(OCCCO)ccc2N1C(=O)Cc1ccc(OC)cc1`, the composite z-score in [1] is 1.01; in [3], 0.296; in [4] it was 1.19; in test [5], 0.139; in test [6], -0.159; in [7], -0.367. In addition, the composite z-score in [8] is -0.568; in test [9], 0.941; in test [10] it was 0.454; with Albumin (Bos taurus) it was 0.897; in test [12], 0.0284; in [13] it was -0.0846. In addition, the composite z-score in test [14] is 0.0553; in test [15], 1.54; in [16] it was -0.333; in the test with Sam68 (KHDRBS1), 0.952; in test [17], 0.472; in test [18], 0.684. Besides, the z-score in test [2] is -1.74. The composite Z-score in [11] is 0.563 (inactive).

For `Cc1cc(C)c(C(O)C2C=CC3C(=O)N(C)C(=O)C3N2N2CCCCC2)c(C)c1` (stereo not given), the composite z-score in [1] turned out to be 1.37; in [3] it was 0.314; in test [4], 1.75; in test [5], 0.22; in test [6], 0.0437; in test [7], 0.308. In addition, the composite z-score in test [8] turned out to be 1.45; in test [9], 0.959; in [10], 2.36; with Albumin (Bos taurus), 0.477; in [12], 0.364; in test [13] it was 0.192. Also, the composite z-score in test [14] amounted to 0.74; in test [15], 1.81; in test [16] it was 0.83; in the test with Sam68 (KHDRBS1), 1.29; in test [17], 0.245; in test [18], 1.15. The z-score in test [2] was 0.186. The composite Z-score in [11] is 1.16 (inactive).

With `CC(C)N1CC=CC23O[C@@H]4/C=C\CCCOC(=O)C4[C@H]2C(=O)N(CCO)[C@@H]3C1=O` (stereo not given in full), the composite z-score was -0.526 in [1]; -0.999 in [3]; -0.428 in test [4]; -0.793 in [5]; -0.188 in test [6]; -0.0769 in test [7]. The composite z-score is -0.0624 in [8]; 2.9 in test [9]; -0.493 in [10]; 0.767 in the test with Albumin (Bos taurus); -0.0918 in test [12]; -0.0874 in test [13]. In addition, the composite z-score in [14] is 0.893; in [15], 0.572; in test [16], 1.43; in the test with Sam68 (KHDRBS1), 0.534; in test [17], -1.4; in test [18], 0.329. In test [2], this molecule came in with a z-score of -0.648. Further, the composite Z-score in test [11] is 1.95 (inactive).

For the molecule `C[C@@H]1NC(=O)CC=C[C@@H](C)[C@@H]2C=C[C@H](O)[C@@H](COC(=O)[C@H](C)NC(=O)CC=C[C@@H](C)[C@@H]3C=C[C@H](O)[C@@H](COC1=O)O3)O2`, the composite z-score is 0.0804 in test [1]; 0.0183 in [3]; -0.417 in [4]; -0.0969 in [5]; -0.172 in [6]; -0.426 in test [7]. Moreover, the composite z-score in [8] is -0.134; in [9], -0.166; in test [10], -0.64; with Albumin (Bos taurus), -0.942; in [12], -0.0328; in [13] it was -0.179. Besides, the composite z-score was -0.0551 in test [14]; -0.384 in test [15]; -0.0401 in test [16]; -0.116 with Sam68 (KHDRBS1); 0.786 in test [17]; -1.2 in [18]. In addition, the z-score in test [2] was determined as 0.128. The composite Z-score in test [11] is -0.0764 (inactive).

On to `C=C(COC)C(=O)CC[C@H](OC(=O)c1ccccc1-c1ccccc1C(=O)O)c1cccc(OCCO)c1`, for which the composite z-score in test [1] was 1.4; in test [3], 0.757; in [4], 3.03; in test [5], 0.733; in [6], 0.0519; in [7], -0.17. The composite z-score was 0.0519 in test [8]; 3.73 in test [9]; -0.151 in test [10]; -0.611 with Albumin (Bos taurus); 0.123 in test [12]; -0.118 in [13]. Moreover, the composite z-score in test [14] was found to be 0.418; in [15], 4.78; in test [16], 0.893; with Sam68 (KHDRBS1) it was 0.735; in test [17], 1.43; in test [18], 0.893. The z-score in test [2] was -3.1. Moreover, the composite Z-score in test [11] is 0.61 (inactive).

Regarding `COC(=O)c1ccc(C#CC(NP(=O)(c2ccccc2)c2ccccc2)c2ccccc2)cc1` (stereo not given), the composite z-score in test [1] is 1.39; in test [3] it was -0.34; in [4] it was 1.92; in test [5], 0.863; in test [6], 0.0381; in test [7], -0.519. The composite z-score in [8] was 1.59; in test [9] it was 0.403; in test [10] it was 2.89; in the test with Albumin (Bos taurus) it was 1; in test [12], 0.272; in test [13], 0.335. In addition, the composite z-score in [14] is 1.1; in test [15] it was 2.59; in [16] it was -0.0375; with Sam68 (KHDRBS1), 1.08; in test [17] it was 1.49; in test [18] it was 1.15. The molecule also registered a z-score in test [2] of -0.173. The composite Z-score in [11] was 0.444 (inactive).

On to `C#CCCCON=C1C[C@@H](O)[C@@H](O)[C@@H]2[C@@H]3C(=O)N(Cc4ccc5c(c4)OCO5)C(=O)[C@@H]3CC[C@H]12`, for which the composite z-score in test [1] was 1.36; in [3] it was 0.774; in [4], 0.601; in test [5], -0.783; in test [6], -0.0735; in test [7], 0.0796. Moreover, the composite z-score was -0.326 in [8]; 1.34 in test [9]; 0.24 in test [10]; 0.86 in the test with Albumin (Bos taurus); 0.116 in test [12]; -0.181 in test [13]. In addition, the composite z-score in test [14] worked out at 0.495; in test [15] it was 1.21; in test [16], 0.786; with Sam68 (KHDRBS1), 1.15; in [17], 0.558; in test [18] it was 0.752. The molecule also registered a z-score in test [2] of -0.0463. For the same molecule, the composite Z-score in test [11] is 0.756 (inactive).

For `COc1ccc(-c2ccccc2[C@@H]2N[C@H](C(=O)O)CC[C@H]2C)cc1`, the composite z-score is 0.404 in test [1]; 0.594 in test [3]; -0.27 in test [4]; -0.699 in [5]; -0.0222 in test [6]; 0.138 in [7]. Moreover, the composite z-score in test [8] is 0.432; in [9], 0.583; in test [10] it was 0.288; with Albumin (Bos taurus) it was -0.497; in test [12], -0.0647; in test [13], -0.131. In addition, the composite z-score was 0.0441 in test [14]; 0.711 in test [15]; -0.423 in [16]; 0.297 with Sam68 (KHDRBS1); 0.456 in test [17]; 0.301 in test [18]. In test [2], this molecule returned a z-score of -0.388. In [11], the composite Z-score was 0.3 (inactive).

Values taken from PubChem BioAssay.
